Experimental data published in PubChem BioAssay AID1508600 (Functional Genomics Laboratory (NCATS/FGL), 2020).
Screen size: about 53,000 sequences; about 3,700 (7%) were called active.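 The calls were made as follows: active = gene knockdowns whose robust z-score for IL-1 alpha signal is at least 2 or at most -2, so actives lie on both sides; inactive = the rest.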 The sample as a whole holds a higher share of actives than the screen did.

experiment: Components of the Cytosolic LPS Sensing Pathway: Gene Identification via Genome-wide siRNA Screen; details: RAW264.7 macrophages, IL-1a HTRF, actives lie on both sides, screened at 100 nM (by protocol), cells primed 5 h with Pam3CSK4 first;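 also: robust z of the log signal after scaling to non-targeting control siRNA wells of the plate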
Method in brief: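 Cells (RAW264.7, 1×10^4 per well) were transfected with siRNA at 100 nM and cultured 48h at 37 degrees C. Pam3CSK4 was added for 5 hours; LipidA transfection followed for 24 hour. IL-1a was then measured by HTRF.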

z-score, inactive:
GGUAGCAUAGGCUAGCAUATT against Crcp 0.0494, AGCCGAUCCUGUGCCUGUUTT against Dnph1 0.592, GGAUAAGGACCUCUUCUCUTT against Ubl7 -1.41, GCUUCUGGUUUUCGGCUAUTT against Sfswap 0.427, UACCCGAAUGCAGACAGGATT against Raet1a 0.667, GGCUCUGAAAAUUGAACACTT against Cep83 0.0736, GGACUCUGGACCUUAUGCUTT against Tmem202 -0.921, GGAUUCACGAGCAUAAGCUTT against 1700020D05Rik -1.31, CGGAUGCGACAAAAAUCACTT against Il4 1.77, GGCUGAAGAGAUUGUCAAUTT against Aars -0.392, GCCAAACGCAUCAUGGAAATT against Arglu1 -0.59, GGAUGAAGACCUUGAACGGTT against Slc28a3 1.48, GGAGGUGUUCAUUGAAGUCTT against Nudcd2 -0.356, GGCUUGUGAAUGGAAAUAATT against Hsp90aa1 -0.416, CGGUGAUAGUGGAGUUUGUTT against Olfr266 0.542, CCAGGUCGAACUUCUGUGCTT against Slc39a8 -0.82, GGUUUCCUUUAUCAAGAAGTT against Snrnp25 -0.00388, GCAGCCAAGUGGGUAACUUTT against Nicn1 0.474, GGUGAGACUAUAAAGAUAATT against Piwil4 0.841, CCUAAGAACCCUGAUCCUATT against A030005L19Rik 1.08, GGAACUUACACAUUUGUUCTT against Tnfsf13b -1.11, GGCUUGAUUGCAUCUUUAUTT against Ebpl -0.765, GGACUCACAGUUAAAAGUATT against Gtse1 1.2, CGUCAAUUCACACCAUUCATT against Gsk3a -1.25, CCAAGCAUUCGAGUAUGUUTT against Ctsj 1.07, GGCCUGCUAUAUGCAUUCCTT against Krtap12-1 0.974, GGCAGUGUACAUCUGGAUATT against Olfr611 1.85, GGAUACAAGAAACCUUAAGTT against Os9 1.09, GGUCUAGAGUUACCAUUCATT against Aqp9 -0.954, GGUCGAUGCAAAGAUGCUGTT against Smoc1 0.811, CCUAUUCCAUUGACAAUGATT against Tubb2a 0.286, GGAACCAAUCGGGAUUUUGTT against B330016D10Rik 0.179, GGAAAAUCUUGACUUCAUCTT against Cbwd1 -0.316, GGCUUUGUCUUGAAUGGCUTT against Adgre1 -1.11, GGUUAUGAUGGGACUUCUCTT against Tmem37 -1.34, GGACUGUACUAUGGCUCUCTT against Nt5m 0.135, GGAACAGUAUAUAAGUUCATT against Hcfc2 -0.593, CCGGCUAAAUCACCGUGCUTT against Clpb -0.647, GGCUUUUCACAAAACUGUUTT against Zfp120 1.07, GGCUCUGAGACACAUCUACTT against Cpt1b -0.562, GGACAAAAAAAUAGAAGGATT against Rrbp1 0.344, GGAUGUGGGUGGAUAUCAUTT against Sit1 0.145, GGAGAAUGGAAAGUAUGGGTT against D1Pas1 -1.99, GCUAAUGGUCCAUUGAUAUTT against Btn2a2 0.229, GGCUAUACCUUUGACUAUGTT against Csnk1g1 0.0256, GUUUAACUACAACAAUGAGTT against Dcpp1 1.23, GGGCUAGAUGAAUUUUUGATT against Aplnr -0.181, GGAGCAAUCUGUUAAACUATT against Vash2 0.318, GGACUUACUGACAAGAAACTT against Pcdhgb8 -0.52, GGUAUGCAACCUUGCCUUUTT against Coa3 0.945, CCAUUCUCUUUACCUCAAUTT against Rdh12 -0.161, GCCUAUUGGCCUGAUAUGUTT against Gpr141b 0.173, GUCCUUCUCAUCAUGGGACTT against Sec61g -0.248, CCUGCUCUAUGGCAGAACGTT against Nkx2-4 0.992, GCUUCUGAUUAACCUCCAGTT against Olfr1390 -1.49, CCUAAUACCUUCAGUGUUCTT against Ptcd3 0.865, GGUGACCUUACCUAAUGUATT against Mettl18 0.578, GGAACACCAUGAAGAAGACTT against Gabarap -0.147, GGGACUGGAACAAUAGAGGTT against BC030500 0.626, GGUAGAGCAUCAGUAUCUATT against Tex16 -0.47, GGAGAUAAUCCUUGUCACGTT against Whamm 0.592, GGCACGAUACUUAUUUGAATT against Nudt13 -1.43, GGUAUACAGGAUGUUAAGGTT against Pdlim4 0.889, CCUACUACAUCCGCUACUGTT against Apba2 -0.366, GGUCUGAUACCUCAUUCCATT against Il22ra2 -1.21, GCGGUCACACCAAAAGUCATT against Olfr1466 -1.56, GCAGAUGUACUCUAAGGGUTT against Adam23 1.17, GGAGGCAUGAUAAGCUUCGTT against Pmm1 -0.425, GGAAACUGAGCUUAAGAUUTT against Cald1 1.2, GGGCUCUGAAUUGAAGAAATT against Ralgps2 -0.163, GGAAGUCACCAUCAACCAGTT against Krt4 0.168, GGAGAUCAACAGGAUUUUGTT against Gna15 -1.35, GGUCAAGAAAUGGGCAAGCTT against Arhgdib 1.14, GGAGUCUGUGAACAAUCUCTT against Mx2 0.0232, GGUCAUUGCAUCUGACAAGTT against Pcdha2 0.109, GGAACAGAUCUCUGAUAUATT against Sub1 0.564, GCAAAUGUAUUAUGUCCUUTT against Gm5478 0.0907, CGUUUAAAGACUAGCAAGATT against Tab1 0.0468, GGGACAAAAUUAUUCCUCCTT against Med14 -0.977, GGACGUAUAUCCUUUUAUGTT against Spaar -0.151, GGAUUAUAUGCCAAGUGAUTT against Phyh 0.179, GGAACUCCAACAGGACUUUTT against Slc26a9 -0.565, GGGAAUAUCACAGGUGCCATT against Axl -0.737, GCCCAACUAAGCAAUAAUATT against Fam216b 0.395, GCAGGAUGCAGCGAUAGUUTT against Slc2a6 -0.952

z-score, active:
GGAUUUAUUGACCUCUUAATT against Sp8 2.41, CGGUUCUGGUGCAUUCACATT against Olfr242 -2.06, GGAUAGAAACAUUUCUGUGTT against Olfr1145 2.1, GGUGUUUGUGACUCUGGGUTT against Mc4r 2.77, GCUAGCAGAGAUACAAUGUTT against Rasal3 3, GGAUCAAUGUGGUACCUAUTT against Sf3a1 -2.79, GGAGGCCAUCACACUUAGATT against 4933421I07Rik -2.27, CCCAAGGUCCAGUUUGAUGTT against Mettl17 -2.42, GAAGCAGAUACCAAAACAATT against Kir3dl1 -3.02, GGAAGAUUUGGAAAAUGGATT against Dph3 -2.19, GGCUAAAACUGCACAUAAATT against Pyroxd1 -3.43, GGCUCAAAGGAGGGUAGAGTT against Lcn8 3.18, GCAGGUCACUUUCUAGAGATT against Srsf3 -2.25, GGCAGAGAUUGAGAGCAAGTT against Palm 2.28, GGCAGCAUUAAAACUUAAGTT against Chtop 2.71, GGACAACGAGUGUCUGGGUTT against Cx3cr1 4.8, UACCAGAAGUACCUGUCCCTT against Lbx1 3.33, GCCAGUCCUUCAAGUGUAUTT against Jak2 4.16, GCCACAUCAGAUGAAGUCCTT against Ppm1e -2.26, GGAAAUACAGAACACAAGCTT against Plekhm3 2.04, CCCAGCACAUGCUAUCUCUTT against Zbtb21 -2.6, GGAACCAGGUAGCAGAUCUTT against Cdk2ap2 -2.61, GGCAUGAAGUUUGAAGCCATT against Cnnm2 -2.47
